Source: the supplement of paper PMC11732987, “Enantioselective OTUD7B fragment discovery through chemoproteomics screening and high-throughput optimisation” (Communications Chemistry, 2025)

Tests used:
Assay in all cases: log2 ratio of Biotin-Ahx-Ub-VS probe labelling (fragment/DMSO); higher = less target engagement (more negative = stronger competition), active = hit call of the paper (q ≤ 0.05, log2 ratio ≤ -1)
Conditions in all cases: compound concentration: 200 uM; treatment time: 3 h
[1] = molecular target: T1, USP19 (UniProt O94966)
T1 sequence (whole entry): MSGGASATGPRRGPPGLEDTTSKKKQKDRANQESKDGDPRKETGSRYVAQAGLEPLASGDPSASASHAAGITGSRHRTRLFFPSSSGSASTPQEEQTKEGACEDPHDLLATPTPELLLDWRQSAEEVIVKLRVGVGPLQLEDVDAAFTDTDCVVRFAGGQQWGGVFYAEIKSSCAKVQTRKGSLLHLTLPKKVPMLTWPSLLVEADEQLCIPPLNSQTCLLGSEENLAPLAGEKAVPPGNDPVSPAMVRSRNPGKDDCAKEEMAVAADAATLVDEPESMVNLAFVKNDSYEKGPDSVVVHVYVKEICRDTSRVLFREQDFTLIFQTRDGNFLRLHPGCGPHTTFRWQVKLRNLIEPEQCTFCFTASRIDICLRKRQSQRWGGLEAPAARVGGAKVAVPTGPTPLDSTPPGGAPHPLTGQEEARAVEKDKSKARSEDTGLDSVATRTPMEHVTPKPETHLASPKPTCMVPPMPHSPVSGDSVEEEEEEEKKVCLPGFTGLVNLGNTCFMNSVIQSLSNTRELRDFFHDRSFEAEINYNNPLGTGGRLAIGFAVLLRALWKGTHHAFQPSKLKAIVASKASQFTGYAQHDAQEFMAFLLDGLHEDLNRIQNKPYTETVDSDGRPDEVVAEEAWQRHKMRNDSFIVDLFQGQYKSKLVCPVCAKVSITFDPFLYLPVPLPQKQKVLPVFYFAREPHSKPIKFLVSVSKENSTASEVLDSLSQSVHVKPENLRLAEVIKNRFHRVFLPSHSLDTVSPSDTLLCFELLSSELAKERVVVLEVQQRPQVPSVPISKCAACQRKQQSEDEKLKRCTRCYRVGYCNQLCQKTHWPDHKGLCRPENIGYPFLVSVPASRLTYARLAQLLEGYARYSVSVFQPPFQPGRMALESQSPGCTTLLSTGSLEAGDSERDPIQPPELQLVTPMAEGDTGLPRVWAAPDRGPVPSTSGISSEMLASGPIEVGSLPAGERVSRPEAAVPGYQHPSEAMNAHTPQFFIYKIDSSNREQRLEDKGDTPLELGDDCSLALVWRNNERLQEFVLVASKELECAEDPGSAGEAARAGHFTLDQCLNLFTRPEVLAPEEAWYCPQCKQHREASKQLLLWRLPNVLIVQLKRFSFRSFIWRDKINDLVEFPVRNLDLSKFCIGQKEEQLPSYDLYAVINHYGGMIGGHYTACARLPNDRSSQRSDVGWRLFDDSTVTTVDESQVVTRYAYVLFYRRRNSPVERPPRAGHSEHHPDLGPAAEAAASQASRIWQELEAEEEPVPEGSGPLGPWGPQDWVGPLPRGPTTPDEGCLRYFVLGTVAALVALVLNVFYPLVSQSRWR
How it was run: (§1)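 Global-median-normalised Spectronaut label-free quantities were compared by unpaired t-test, and values are average log2 ratios of fragment over vehicle. Only proteins with ≥2 unique peptides were used. HEK293T lysate (495 µg per sample) was treated in triplicate with fragment at 200 µM or vehicle for 3 h and then with Biotin-Ahx-Ub-VS at 0.5 µM final for 1 h. Labelled DUBs were then NeutrAvidin-enriched, digested with LysC and trypsin, and run by diaPASEF LC-MS/MS.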

[2] = molecular target: T2, USP22 (UniProt Q9UPT9)
T2 sequence (whole entry): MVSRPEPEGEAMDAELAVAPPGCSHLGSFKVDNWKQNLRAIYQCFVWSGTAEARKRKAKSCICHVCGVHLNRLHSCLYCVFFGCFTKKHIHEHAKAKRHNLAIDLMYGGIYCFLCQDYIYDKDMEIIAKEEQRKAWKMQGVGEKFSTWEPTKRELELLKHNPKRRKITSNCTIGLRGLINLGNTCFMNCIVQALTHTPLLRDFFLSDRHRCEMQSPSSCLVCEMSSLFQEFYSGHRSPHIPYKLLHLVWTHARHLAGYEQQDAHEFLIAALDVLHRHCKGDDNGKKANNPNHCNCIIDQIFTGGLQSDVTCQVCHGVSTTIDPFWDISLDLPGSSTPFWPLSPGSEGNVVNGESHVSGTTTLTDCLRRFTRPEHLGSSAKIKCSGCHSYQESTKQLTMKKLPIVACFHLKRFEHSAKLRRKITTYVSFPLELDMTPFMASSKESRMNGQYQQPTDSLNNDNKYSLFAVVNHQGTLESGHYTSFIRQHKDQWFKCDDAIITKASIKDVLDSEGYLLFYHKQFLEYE
How it was run: as §1

[3] = molecular target: USP24 (UniProt Q9UPU5)
USP24, sequence (Q9UPU5 whole entry): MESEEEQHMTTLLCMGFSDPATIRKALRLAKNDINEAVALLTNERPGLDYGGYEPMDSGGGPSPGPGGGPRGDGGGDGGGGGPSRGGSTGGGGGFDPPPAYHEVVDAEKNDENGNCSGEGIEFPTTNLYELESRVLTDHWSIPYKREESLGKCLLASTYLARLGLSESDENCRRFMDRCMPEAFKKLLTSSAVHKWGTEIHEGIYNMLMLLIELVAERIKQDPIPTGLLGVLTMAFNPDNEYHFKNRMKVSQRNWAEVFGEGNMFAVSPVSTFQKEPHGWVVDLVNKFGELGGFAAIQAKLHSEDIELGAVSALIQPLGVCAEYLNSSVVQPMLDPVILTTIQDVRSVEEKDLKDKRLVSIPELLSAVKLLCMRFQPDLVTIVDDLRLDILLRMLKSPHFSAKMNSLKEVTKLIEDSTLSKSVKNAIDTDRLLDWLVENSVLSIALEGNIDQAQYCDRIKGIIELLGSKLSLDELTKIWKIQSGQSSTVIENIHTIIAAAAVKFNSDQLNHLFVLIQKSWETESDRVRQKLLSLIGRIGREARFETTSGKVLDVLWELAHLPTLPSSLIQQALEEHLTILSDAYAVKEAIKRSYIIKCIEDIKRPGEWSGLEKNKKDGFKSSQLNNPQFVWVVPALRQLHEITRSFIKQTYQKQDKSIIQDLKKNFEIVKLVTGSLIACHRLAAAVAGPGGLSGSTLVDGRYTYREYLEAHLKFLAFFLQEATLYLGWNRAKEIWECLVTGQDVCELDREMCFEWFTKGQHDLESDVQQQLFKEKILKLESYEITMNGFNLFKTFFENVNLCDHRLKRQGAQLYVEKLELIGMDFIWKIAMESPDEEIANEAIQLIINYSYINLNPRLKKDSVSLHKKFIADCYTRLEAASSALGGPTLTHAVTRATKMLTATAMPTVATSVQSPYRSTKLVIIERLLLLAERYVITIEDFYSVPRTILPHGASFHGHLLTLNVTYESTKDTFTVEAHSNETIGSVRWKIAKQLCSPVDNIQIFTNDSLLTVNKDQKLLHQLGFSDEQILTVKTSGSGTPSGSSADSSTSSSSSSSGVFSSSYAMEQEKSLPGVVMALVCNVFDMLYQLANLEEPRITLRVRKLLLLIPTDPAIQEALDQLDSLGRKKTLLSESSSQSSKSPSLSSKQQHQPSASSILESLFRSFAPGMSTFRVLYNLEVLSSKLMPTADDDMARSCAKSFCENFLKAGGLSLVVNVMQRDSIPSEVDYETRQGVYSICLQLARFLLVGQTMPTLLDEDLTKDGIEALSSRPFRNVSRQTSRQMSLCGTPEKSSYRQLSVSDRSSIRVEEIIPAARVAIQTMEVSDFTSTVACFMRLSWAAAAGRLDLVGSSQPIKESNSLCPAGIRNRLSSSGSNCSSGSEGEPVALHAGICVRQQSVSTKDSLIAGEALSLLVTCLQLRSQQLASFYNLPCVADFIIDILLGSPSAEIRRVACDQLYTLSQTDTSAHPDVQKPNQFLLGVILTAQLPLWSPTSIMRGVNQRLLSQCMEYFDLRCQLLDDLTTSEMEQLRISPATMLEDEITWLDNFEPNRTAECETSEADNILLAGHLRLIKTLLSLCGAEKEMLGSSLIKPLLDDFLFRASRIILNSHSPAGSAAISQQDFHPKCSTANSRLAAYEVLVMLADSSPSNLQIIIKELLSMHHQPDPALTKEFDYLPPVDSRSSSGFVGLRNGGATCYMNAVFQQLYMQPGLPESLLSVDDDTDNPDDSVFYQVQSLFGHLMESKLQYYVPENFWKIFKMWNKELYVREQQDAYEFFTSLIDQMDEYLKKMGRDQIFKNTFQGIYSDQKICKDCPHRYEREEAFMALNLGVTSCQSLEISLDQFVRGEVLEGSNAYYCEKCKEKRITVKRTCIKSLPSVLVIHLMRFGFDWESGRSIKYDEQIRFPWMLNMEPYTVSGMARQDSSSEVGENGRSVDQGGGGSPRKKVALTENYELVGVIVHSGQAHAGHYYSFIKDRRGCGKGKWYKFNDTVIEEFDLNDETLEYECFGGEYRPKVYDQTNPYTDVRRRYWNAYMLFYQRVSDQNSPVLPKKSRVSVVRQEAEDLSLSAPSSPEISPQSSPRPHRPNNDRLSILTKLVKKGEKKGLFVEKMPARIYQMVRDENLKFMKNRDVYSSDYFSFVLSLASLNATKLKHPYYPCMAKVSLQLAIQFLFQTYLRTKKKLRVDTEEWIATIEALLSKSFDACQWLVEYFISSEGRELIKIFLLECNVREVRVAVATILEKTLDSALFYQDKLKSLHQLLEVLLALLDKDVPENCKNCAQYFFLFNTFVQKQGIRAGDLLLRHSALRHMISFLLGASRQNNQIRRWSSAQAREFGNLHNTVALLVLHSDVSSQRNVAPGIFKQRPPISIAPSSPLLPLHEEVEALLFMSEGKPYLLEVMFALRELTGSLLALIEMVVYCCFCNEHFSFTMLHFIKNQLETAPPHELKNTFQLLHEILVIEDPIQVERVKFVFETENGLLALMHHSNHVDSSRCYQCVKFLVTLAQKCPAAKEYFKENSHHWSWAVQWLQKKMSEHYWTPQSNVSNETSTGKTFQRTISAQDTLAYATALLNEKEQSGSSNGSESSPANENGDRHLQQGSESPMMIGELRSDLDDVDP
How it was run: as §1

[4] = molecular target: T3, USP25 (UniProt Q9UHP3)
T3 sequence (whole entry): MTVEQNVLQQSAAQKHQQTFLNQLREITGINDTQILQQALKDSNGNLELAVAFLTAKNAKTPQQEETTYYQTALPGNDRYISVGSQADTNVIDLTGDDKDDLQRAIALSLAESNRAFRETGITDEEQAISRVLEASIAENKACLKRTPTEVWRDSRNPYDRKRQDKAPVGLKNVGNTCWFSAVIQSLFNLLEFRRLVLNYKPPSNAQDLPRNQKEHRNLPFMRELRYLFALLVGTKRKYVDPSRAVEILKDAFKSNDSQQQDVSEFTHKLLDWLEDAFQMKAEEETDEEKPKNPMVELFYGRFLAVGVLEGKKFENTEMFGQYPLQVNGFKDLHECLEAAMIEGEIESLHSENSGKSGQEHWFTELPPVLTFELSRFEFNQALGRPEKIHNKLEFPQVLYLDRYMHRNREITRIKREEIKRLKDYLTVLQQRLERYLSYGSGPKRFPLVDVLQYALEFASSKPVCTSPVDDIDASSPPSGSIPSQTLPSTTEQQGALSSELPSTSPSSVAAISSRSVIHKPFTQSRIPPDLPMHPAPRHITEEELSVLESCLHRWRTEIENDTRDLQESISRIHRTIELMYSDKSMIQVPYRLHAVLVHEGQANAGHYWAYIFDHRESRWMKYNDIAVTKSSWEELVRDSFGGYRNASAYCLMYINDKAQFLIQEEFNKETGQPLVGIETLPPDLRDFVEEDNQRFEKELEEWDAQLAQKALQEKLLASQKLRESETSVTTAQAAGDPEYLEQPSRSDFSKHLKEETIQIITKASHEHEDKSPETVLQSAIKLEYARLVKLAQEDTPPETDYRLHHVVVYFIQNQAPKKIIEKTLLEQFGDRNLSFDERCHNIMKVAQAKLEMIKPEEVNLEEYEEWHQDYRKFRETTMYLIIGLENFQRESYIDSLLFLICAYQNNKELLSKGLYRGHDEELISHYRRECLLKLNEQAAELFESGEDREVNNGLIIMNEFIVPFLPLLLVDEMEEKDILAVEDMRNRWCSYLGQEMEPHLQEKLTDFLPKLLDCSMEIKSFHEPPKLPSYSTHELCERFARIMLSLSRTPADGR
How it was run: as §1

[5] = molecular target: T4, USP28 (UniProt Q96RU2)
T4 sequence (whole entry): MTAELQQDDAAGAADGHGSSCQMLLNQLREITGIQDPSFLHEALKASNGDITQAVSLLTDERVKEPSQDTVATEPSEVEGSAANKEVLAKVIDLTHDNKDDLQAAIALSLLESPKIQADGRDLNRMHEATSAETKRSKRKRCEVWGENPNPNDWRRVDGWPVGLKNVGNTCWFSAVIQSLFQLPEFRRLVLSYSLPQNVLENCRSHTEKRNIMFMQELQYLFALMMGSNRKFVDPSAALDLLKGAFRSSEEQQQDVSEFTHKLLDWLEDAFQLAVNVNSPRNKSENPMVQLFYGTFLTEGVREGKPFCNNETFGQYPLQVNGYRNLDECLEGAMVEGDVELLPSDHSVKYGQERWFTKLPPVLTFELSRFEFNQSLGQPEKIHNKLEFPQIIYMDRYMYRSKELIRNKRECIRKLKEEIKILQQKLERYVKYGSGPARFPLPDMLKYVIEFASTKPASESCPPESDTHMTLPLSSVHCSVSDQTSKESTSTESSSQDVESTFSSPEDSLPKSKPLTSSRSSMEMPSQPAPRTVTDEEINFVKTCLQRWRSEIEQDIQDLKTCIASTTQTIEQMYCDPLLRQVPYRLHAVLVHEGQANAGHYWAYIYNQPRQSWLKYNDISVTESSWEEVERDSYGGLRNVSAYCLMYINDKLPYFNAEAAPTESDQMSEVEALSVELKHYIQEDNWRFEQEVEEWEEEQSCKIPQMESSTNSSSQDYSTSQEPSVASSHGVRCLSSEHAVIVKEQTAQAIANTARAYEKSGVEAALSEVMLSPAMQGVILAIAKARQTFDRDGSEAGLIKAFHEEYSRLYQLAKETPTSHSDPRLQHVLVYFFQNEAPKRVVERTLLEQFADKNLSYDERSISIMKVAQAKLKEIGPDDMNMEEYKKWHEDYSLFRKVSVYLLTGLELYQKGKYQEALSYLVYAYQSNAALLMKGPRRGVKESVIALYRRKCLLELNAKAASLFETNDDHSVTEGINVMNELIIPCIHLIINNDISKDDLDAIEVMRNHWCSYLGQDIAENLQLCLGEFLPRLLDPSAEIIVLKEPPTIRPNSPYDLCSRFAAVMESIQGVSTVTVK
How it was run: as §1

Measured: log2 ratio of Biotin-Ahx-Ub-VS probe labelling

O=C(CCl)N(C1CCCC1)C1CCS(=O)(=O)C1 (stereo not given)
inactive: [1] -0.0865 | [2] 0.236 | [3] -0.274 | [4] 0.0715 | [5] -0.36
